Holding throughout (test): DAPPL (digital affinity profiling via proximity ligation, sequencing); 10 mM Tris-HCl pH 7.5, 50 mM NaCl, 1 mM DTT, 4% glycerol, room temperature, 30 min; GST-TFs on glutathione beads, 16-mer random dsDNA library, 0.1% formaldehyde crosslink after washing; high values mean tight binding
Common to all, as to settings: protein: recombinant; tags: N-terminal GST; dsDNA, one strand shown

For one test, the target named is T1, FLI1 (Homo sapiens, UniProt Q01543 1-452).
T1 sequence: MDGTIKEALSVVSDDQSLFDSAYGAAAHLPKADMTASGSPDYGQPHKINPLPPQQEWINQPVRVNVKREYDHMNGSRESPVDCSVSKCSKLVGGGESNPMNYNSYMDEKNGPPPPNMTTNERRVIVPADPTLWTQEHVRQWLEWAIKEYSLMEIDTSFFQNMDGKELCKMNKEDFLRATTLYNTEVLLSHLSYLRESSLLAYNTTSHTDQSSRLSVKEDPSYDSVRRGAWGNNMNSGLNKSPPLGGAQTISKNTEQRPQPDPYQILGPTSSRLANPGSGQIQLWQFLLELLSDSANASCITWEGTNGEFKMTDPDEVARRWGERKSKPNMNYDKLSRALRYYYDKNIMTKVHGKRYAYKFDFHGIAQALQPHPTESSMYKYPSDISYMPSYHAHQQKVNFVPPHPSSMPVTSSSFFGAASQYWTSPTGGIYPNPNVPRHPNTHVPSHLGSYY
Summed up: (§1)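 After expression in yeast as GST fusions, human transcription factors were bound to glutathione beads, DNA-barcoded and mixed with a tag-only sample. The pools were incubated with 200 nmole of a 16-mer random double-stranded DNA library in Tris/NaCl/DTT/glycerol buffer (30 min, room temperature), washed and crosslinked with 0.1% formaldehyde. Proximity ligation with BsaI/T4 ligase ran for 1 h at 37 °C, before PCR amplification and sequencing on an Illumina NextSeq500. Binding signal is a hexamer's read frequency for a factor divided by its frequency for the tag-only sample.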

Another test addresses T2, ELK1 (Homo sapiens, UniProt P19419 1-428).
T2 sequence: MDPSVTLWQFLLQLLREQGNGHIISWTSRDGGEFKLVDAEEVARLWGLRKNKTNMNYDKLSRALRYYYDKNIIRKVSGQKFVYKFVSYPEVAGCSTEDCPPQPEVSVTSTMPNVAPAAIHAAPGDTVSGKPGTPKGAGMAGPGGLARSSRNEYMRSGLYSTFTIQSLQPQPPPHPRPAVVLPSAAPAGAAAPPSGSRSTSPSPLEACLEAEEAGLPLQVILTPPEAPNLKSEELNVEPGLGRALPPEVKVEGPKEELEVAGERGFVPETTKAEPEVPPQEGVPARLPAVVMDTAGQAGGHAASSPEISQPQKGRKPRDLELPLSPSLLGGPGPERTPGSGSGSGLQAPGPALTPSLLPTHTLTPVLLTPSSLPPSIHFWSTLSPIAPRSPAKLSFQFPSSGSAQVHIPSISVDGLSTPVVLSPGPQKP
Summed up:
as §1

The target of another test is T3, GABPA (Homo sapiens, UniProt Q06546 1-454).
T3 sequence: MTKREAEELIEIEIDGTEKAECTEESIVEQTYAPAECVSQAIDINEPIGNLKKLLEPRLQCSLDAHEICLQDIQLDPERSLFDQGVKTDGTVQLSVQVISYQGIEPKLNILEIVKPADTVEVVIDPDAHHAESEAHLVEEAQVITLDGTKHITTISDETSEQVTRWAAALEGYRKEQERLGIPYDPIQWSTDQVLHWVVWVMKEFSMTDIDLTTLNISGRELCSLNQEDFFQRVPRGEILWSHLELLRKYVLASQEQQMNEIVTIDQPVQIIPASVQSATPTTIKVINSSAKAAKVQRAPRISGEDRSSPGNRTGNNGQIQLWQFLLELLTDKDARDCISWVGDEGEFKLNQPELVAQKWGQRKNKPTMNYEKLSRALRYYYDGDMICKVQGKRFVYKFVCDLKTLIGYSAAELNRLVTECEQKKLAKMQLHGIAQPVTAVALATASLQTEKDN
The method, boiled down: as §1

For another test, the target named is T4, ERG (Homo sapiens, UniProt P11308 1-479).
T4 sequence: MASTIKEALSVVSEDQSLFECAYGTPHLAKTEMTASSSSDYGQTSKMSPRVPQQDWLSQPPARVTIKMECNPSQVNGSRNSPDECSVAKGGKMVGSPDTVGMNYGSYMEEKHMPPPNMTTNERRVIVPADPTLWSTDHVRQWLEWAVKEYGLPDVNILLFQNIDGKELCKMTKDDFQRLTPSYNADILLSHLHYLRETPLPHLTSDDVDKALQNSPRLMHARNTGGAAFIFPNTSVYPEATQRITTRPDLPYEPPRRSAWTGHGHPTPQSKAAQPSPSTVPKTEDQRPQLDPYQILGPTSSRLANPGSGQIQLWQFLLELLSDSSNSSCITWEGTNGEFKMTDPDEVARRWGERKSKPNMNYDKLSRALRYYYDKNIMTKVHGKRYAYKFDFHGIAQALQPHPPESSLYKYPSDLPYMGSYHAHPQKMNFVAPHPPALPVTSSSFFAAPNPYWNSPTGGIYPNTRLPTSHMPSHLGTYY
The method, boiled down: as §1

A further test deals with ELF1 (Homo sapiens, UniProt P32519 1-619). Summed up: as §1
Chain of ELF1 (P32519 whole entry): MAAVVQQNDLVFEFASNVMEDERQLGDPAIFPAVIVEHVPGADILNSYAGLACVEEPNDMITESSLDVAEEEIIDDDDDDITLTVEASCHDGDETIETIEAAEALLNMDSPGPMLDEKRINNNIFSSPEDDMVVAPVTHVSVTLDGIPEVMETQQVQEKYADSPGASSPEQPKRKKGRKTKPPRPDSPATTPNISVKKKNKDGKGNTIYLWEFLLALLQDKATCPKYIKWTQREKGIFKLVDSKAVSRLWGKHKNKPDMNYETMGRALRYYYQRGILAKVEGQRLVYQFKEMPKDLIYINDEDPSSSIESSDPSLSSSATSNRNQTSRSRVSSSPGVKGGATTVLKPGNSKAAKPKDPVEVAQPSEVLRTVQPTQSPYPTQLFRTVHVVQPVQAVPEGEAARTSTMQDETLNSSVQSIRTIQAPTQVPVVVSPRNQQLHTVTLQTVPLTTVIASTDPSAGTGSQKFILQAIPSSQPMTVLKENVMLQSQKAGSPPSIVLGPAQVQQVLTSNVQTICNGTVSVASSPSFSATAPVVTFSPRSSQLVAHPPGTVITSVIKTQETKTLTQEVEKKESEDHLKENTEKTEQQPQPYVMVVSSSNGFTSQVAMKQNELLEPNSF
A further test has as its target T5, EHF (Homo sapiens, UniProt Q9NZC4 1-300).
T5 sequence: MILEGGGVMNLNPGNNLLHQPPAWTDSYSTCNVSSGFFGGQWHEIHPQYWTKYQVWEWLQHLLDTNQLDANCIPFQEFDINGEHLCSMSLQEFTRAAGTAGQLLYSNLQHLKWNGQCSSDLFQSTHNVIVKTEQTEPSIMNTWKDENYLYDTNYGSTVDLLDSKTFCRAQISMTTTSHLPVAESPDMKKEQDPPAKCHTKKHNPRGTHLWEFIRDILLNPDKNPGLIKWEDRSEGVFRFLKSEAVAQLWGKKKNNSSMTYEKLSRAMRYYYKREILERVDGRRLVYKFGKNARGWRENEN
The method, boiled down: as §1

Another test deals with SPI1 (Homo sapiens, UniProt P17947 1-270). The method, boiled down:
as §1

The target of the next test is SPIB (Homo sapiens, UniProt Q01892 1-262). Summed up: as §1
Chain of SPIB (Q01892 whole entry): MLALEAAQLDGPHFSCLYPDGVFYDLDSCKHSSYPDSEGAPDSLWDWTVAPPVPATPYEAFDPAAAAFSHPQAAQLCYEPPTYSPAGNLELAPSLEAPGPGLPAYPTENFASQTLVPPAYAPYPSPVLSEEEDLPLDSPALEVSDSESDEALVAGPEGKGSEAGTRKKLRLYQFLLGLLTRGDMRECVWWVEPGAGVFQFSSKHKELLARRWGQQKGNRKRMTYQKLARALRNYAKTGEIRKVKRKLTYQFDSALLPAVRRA
The next test has as its target T6, ELK3 (Homo sapiens, UniProt P41970 1-407).
T6 sequence: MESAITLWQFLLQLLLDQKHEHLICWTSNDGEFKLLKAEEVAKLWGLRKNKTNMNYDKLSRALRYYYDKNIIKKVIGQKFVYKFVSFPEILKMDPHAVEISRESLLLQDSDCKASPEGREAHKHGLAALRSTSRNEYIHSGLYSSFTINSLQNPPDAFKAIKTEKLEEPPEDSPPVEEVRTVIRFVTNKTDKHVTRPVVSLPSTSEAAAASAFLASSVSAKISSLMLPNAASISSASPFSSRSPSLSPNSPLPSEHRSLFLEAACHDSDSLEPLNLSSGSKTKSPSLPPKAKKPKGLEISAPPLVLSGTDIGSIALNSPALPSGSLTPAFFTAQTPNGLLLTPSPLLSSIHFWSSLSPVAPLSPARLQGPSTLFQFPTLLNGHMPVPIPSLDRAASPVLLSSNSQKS
Summed up: as §1

The target of the next test is T7, FEV (Homo sapiens, UniProt Q99581 1-238).
T7 sequence: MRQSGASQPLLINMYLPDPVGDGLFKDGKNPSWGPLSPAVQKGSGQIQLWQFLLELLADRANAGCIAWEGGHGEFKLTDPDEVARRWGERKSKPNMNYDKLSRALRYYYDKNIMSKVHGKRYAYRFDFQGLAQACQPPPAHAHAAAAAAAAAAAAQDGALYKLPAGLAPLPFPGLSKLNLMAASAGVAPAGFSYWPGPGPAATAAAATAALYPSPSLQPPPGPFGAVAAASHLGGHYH
Summed up: as §1

A further test deals with ETV5 (Homo sapiens, UniProt P41161 1-510). The method, boiled down: as §1
Chain of ETV5 (P41161 whole entry): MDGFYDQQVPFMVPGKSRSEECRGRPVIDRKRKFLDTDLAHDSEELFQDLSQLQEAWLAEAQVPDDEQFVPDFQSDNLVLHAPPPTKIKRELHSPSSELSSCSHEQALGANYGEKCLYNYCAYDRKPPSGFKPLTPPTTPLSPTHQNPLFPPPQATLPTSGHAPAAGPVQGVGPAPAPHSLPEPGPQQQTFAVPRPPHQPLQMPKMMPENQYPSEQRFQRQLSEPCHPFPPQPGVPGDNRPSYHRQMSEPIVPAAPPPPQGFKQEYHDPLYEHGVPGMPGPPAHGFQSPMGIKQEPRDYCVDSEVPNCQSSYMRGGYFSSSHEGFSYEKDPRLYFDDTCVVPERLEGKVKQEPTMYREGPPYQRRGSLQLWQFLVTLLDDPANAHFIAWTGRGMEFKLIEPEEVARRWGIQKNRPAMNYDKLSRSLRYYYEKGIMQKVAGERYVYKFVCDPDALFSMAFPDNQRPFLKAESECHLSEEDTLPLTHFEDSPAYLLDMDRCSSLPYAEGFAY
Another test concerns the target T8, SPIC (Homo sapiens, UniProt Q8N5J4 1-248).
T8 sequence: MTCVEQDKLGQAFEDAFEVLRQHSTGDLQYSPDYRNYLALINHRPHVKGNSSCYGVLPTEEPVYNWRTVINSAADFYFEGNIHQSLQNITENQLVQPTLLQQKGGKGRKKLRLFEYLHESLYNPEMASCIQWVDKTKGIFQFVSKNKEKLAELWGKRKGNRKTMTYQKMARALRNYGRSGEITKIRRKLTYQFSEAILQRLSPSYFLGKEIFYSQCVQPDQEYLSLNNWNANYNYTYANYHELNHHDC
Summed up: as §1

The target in another test is ELF4 (Homo sapiens, UniProt Q99607 1-663). Summed up: as §1
Chain of ELF4 (Q99607 whole entry): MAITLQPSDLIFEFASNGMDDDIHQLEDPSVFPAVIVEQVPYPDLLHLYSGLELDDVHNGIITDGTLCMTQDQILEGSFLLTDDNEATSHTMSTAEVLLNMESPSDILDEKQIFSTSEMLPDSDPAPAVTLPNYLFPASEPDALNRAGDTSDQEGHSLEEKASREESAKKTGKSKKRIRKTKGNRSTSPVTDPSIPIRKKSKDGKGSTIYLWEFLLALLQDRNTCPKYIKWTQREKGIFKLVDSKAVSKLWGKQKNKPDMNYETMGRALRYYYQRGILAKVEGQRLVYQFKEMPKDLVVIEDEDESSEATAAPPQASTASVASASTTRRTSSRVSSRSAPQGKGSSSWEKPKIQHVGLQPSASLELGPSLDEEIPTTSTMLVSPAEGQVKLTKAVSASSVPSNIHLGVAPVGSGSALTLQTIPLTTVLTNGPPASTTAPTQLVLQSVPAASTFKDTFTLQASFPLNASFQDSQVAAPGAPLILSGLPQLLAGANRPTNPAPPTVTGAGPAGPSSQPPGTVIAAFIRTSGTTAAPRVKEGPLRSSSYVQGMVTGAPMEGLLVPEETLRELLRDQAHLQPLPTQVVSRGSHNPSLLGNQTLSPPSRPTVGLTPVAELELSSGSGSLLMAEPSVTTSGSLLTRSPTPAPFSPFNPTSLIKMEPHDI
Another test concerns the target ETV1 (Homo sapiens, UniProt P50549 1-477). The method, boiled down: as §1
A further test addresses T9, ERF (Homo sapiens, UniProt P50548 1-548).
T9 sequence: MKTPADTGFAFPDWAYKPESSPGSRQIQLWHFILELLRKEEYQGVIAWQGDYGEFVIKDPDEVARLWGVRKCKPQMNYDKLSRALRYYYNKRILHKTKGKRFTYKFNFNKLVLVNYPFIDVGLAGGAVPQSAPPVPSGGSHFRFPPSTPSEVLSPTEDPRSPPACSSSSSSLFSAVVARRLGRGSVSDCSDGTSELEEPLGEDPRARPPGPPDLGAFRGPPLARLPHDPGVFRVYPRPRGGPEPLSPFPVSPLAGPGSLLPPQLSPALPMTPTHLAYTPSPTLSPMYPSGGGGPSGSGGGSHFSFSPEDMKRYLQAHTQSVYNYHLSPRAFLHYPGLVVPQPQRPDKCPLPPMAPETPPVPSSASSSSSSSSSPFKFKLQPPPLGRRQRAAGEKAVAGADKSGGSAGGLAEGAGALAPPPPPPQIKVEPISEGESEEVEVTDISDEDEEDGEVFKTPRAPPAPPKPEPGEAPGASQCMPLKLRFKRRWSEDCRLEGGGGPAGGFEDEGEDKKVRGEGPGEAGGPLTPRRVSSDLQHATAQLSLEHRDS
Summed up:
as §1

Another test has as its target T10, ETV3L (Homo sapiens, UniProt Q6ZN32 1-361).
T10 sequence: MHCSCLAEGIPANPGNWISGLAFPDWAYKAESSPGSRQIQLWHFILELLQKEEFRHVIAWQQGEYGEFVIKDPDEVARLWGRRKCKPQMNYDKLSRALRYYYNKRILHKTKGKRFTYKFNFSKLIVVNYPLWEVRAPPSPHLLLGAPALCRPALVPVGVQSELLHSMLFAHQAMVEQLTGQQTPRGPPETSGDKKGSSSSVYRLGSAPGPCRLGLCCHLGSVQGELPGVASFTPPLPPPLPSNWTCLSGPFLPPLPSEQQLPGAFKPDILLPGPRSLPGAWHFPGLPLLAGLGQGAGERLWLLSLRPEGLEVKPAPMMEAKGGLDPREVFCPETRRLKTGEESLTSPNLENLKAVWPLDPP
Summed up: as §1

The next test deals with T11, ETS2 (Homo sapiens, UniProt P15036 1-469).
T11 sequence: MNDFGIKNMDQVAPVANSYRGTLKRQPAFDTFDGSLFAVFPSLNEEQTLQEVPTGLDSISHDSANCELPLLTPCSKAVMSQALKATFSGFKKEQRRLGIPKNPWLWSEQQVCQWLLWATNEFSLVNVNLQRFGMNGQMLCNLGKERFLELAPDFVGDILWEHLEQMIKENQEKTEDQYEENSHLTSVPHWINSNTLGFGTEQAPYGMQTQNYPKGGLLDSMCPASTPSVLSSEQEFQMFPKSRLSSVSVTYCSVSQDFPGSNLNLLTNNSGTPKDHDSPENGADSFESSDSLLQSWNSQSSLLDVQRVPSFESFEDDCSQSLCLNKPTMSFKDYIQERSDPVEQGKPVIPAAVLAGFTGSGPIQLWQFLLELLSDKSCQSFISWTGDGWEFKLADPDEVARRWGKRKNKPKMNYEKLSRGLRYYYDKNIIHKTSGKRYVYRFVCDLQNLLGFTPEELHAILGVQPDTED
The method, boiled down:
as §1

A further test concerns the target T12, ELF5 (Homo sapiens, UniProt Q9UKW6-2 1-255).
T12 sequence: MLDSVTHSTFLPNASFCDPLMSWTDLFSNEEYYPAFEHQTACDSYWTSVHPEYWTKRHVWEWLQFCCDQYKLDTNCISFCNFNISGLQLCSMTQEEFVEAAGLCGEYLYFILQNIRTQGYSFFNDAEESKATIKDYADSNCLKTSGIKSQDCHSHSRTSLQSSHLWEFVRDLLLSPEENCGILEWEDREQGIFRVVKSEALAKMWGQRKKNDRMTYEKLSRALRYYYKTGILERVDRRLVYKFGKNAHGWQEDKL
The method, boiled down: as §1

A further test deals with T13, ETV3 (Homo sapiens, UniProt P41162-2 1-143).
T13 sequence: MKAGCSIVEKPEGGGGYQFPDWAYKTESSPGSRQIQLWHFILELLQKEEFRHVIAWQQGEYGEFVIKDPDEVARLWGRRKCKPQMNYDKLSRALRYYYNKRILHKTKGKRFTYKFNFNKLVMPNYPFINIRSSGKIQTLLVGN
Summed up:
as §1

The target in a further test is ETV6 (Homo sapiens, UniProt P41212 1-452). Summed up:
as §1

Chain of ETV1 (P50549 whole entry): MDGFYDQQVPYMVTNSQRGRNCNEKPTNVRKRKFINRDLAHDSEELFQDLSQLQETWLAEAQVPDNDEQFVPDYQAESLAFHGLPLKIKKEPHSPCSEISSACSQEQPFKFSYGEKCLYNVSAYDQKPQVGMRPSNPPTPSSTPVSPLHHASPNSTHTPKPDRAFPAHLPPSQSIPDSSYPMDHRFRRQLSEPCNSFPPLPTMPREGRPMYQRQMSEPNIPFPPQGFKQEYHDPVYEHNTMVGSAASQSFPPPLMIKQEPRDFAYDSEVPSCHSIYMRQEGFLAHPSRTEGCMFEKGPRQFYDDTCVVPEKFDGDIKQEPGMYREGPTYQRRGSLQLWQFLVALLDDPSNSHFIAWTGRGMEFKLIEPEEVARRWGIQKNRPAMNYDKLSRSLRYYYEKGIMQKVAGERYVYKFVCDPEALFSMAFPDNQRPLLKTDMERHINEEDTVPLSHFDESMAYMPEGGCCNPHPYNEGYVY
Chain of ETV6 (P41212 whole entry): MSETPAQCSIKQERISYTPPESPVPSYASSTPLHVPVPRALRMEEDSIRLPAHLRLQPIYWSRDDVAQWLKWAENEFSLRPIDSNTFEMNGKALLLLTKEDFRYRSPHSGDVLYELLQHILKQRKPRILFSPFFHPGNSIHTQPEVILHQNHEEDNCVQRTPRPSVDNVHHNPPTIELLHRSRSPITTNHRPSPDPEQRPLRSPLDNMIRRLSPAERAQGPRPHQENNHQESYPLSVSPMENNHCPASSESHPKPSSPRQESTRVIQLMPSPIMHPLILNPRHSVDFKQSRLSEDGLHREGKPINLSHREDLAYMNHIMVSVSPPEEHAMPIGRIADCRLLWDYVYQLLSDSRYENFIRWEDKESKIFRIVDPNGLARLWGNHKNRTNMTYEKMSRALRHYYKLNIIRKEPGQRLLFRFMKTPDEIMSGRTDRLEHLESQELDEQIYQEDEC

With AAACCG, the binding signal in the test with FLI1 was 1.05 fold enrichment (6-mer frequency, TF over GST control); with ELK1, 1.05 fold enrichment (6-mer frequency, TF over GST control); with GABPA, 1.07 fold enrichment (6-mer frequency, TF over GST control); in the test with ERG it was 1.13 fold enrichment (6-mer frequency, TF over GST control); in the test with ELF1 it was 1.12 fold enrichment (6-mer frequency, TF over GST control); in the test with EHF, 1.08 fold enrichment (6-mer frequency, TF over GST control). Moreover, the binding signal in the test with SPI1 was 1.25 fold enrichment (6-mer frequency, TF over GST control); with SPIB it was 1.05 fold enrichment (6-mer frequency, TF over GST control); in the test with ELK3 it was 1.09 fold enrichment (6-mer frequency, TF over GST control); in the test with FEV, 1.33 fold enrichment (6-mer frequency, TF over GST control); with ETV5 it was 1.07 fold enrichment (6-mer frequency, TF over GST control); with SPIC, 1.05 fold enrichment (6-mer frequency, TF over GST control). The binding signal with ELF4 is 1.07 fold enrichment (6-mer frequency, TF over GST control); with ETV1 it was 1.18 fold enrichment (6-mer frequency, TF over GST control); in the test with ERF, 1.1 fold enrichment (6-mer frequency, TF over GST control); with ETV3L, 1.06 fold enrichment (6-mer frequency, TF over GST control); with ETS2, 1 fold enrichment (6-mer frequency, TF over GST control); with ELF5, 1.02 fold enrichment (6-mer frequency, TF over GST control). Moreover, the binding signal with ETV3 was 1.08 fold enrichment (6-mer frequency, TF over GST control); with ETV6, 1.05 fold enrichment (6-mer frequency, TF over GST control).

Values taken from article PMC7862700, “An all-to-all approach to the identification of sequence-specific readers for epigenetic DNA modifications on cytosine”.
